Assay results taken from PubChem BioAssay (Tox21).
Active and inactive are the calls of the source. Calls follow the shape of the full dose curve.

Assay: qHTS assay to identify small molecule agonists of the sonic hedgehog signaling (Shh) pathway (AID 1259368);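 also: NIH/3T3-derived 3T3Gli1-Luc cells carrying a stable Gli1-driven firefly luciferase reporter; nearly all actives have a fitted effect of over 15% in size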
Conditions: NIH/3T3 Gli1-Luc reporter, luciferase, 24 h; series mostly up to 92.4 µM
Excerpt: National Center for Advancing Translational Sciences [NCATS]
NIH Chemical Genomics Center [NCGC]
U.S. Environmental Protection Agency [EPA]
National Institutes of Environmental Health Sciences [NIEHS]
National Toxicology Program [NTP]
The sonic hedgehog (Shh) pathway is essential for normal embryonic development. Dysregulation of the Shh pathway can cause severe developmental defects in organs. Therefore chemicals that interfere with the pathway are potential developmental toxicants. A cell line designated 3T3Gli1-Luc (DMB/OARSA/CFSAN/FDA, Laurel, MD), a NIH/3T3 derived clone containing stably integrated Gli1-Luc reporter is used to detect chemical interference of the Shh pathway, by changes in the expression of the firefly Luc gene under the control of the Gli1 transcriptional response element. This cell line was used to screen Tox21 libraries for identifying and prioritizing the potential developmental toxicants that interfere Shh pathway.
3T3 Gli1-Luc cells were dispensed at 2,000 per well in 5uL of culture medium into white solid bottom 1536-well plates (Greiner Bio-One, Monroe, NC) using a Multidrop Combi (Thermo Scientific, Waltham, MA) dispenser. The assay plates were incubated at 37 C and 5% CO2 for 4hr, and then 23nL of compounds dissolved in DMSO and positive control were transferred using a Pintool station (Wako, San Diego, CA). The assay plates were incubated at 37C and 5% CO2 for 24hr. For luciferase read, 4uL of Amplite Luciferase reporter gene assay reagent (AAT Bioquest, Inc. Sunnyvale, CA) was added to each well of the assay plates using Flying Reagent Dispenser (FRD, Aurora Discovery, San Diego, CA) and incubated at room temperature for 30min. The luminescence signal was measured using a ViewLux plate reader (Perkin Elmer, Shelton, CT).

SMILES | outcome
Cc1ccc(S(N)(=O)=O)cc1 | inactive
OCC(CO)(CBr)CBr | inactive
CC(=O)c1ccccc1 | inactive
COS(C)(=O)=O | inactive
O=C(O)c1ccc2c(c1)C(=O)OC2=O | inactive
O=C(O)c1ccc(C(=O)O)cc1 | inactive
CN(C)CCC(c1ccc(Cl)cc1)c1ccccn1 (stereo not given) | inactive
O=c1[nH]c(=O)n([C@H]2C[C@H](O)[C@@H](CO)O2)cc1Br | inactive
CC(C)c1ccc(S(=O)(=O)O)cc1 | inactive
C=C(C)C(=O)Nc1ccc(Cl)c(Cl)c1 | inactive
O=C(O)c1cc(=O)c2c(OCC(O)COc3cccc4oc(C(=O)O)cc(=O)c34)cccc2o1 | inactive
CC1=C(C)S(=O)(=O)CCS1(=O)=O | inactive
O=C(O)CC(C(=O)O)C(CC(=O)O)C(=O)O (stereo not given) | inactive
Fc1ccc(Br)cc1 | inactive
O=C(CC(C(=O)OC1CCCCC1)S(=O)(=O)O)OC1CCCCC1 (stereo not given) | inactive
COc1ccc2cc([C@H](C)C(=O)O)ccc2c1 | inactive
CC(=O)Nc1cccc(O)c1 | inactive
CCc1cccc(C)c1N | inactive
C=C(C)C(=O)O[C@H]1C[C@@H]2CC[C@@]1(C)C2(C)C | inactive
OCc1cccnc1 | inactive

SMILES | outcome
C/C=C1/CC2C=CC1C2 (stereo not given) | inactive
CCCCC(CC)COC(=O)CCCCC(=O)OCC(CC)CCCC (stereo not given) | inactive
C#CCN(C)Cc1ccccc1 | inactive
N[C@@H](Cc1cc(I)c(Oc2cc(I)c(O)c(I)c2)c(I)c1)C(=O)O | inactive
C[Si](O[Si](C)(C)C)O[Si](C)(C)C | inactive
CCCCCCCCC/C=C/CC1CC(=O)OC1=O (stereo not given) | inactive
Cc1ccc(N(C)C)cc1 | inactive
OCCOCCOCCO | inactive
CSCCC=O | inactive
Cc1ccc2oc(=O)ccc2c1 | inactive
CN(C)CCOCCN(C)C | inactive
CC(c1cc2ccccc2s1)N(O)C(N)=O (stereo not given) | inactive
CC(=O)Nc1ccccc1 | inactive
CCCCCC1=CCCC1=O | inactive
ON=C1CCCCC1 | inactive
CCCCCCCCCCCCc1ccccc1 | inactive
CCc1ccc(CCOc2ccc(CC3SC(=O)NC3=O)cc2)nc1 (stereo not given) | inactive
Nc1ccccc1[N+](=O)[O-] | inactive
COc1ccc(NC(C)=O)cc1N | inactive
C[C@H]1C[C@@H]2[C@H]([C@@H](O)C[C@@]3(C)[C@H]2CC[C@]3(O)C(=O)CO)[C@@]2(C)C=CC(=O)C=C12 | inactive
